This is an account of results in PubChem BioAssay (EPA / NIEHS).

Common to all, as to conditions: mRNA level, 48 h; actives raise or lower the signal
Read-out in assay [1]: NAD(P)H dehydrogenase [quinone] 1 (NQO1), NQO1 (gene 1728)
Put plainly: LTEA_HepaRG_NQO1: Life Technologies and Expression Analysis (LTEA) Assay for NAD(P)H dehydrogenase [quinone] 1 (NQO1) using HepaRG (AID 2283526). The method in brief: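 Transcript induction or suppression is quantified by qRT-PCR in human HepaRG liver cells dosed for 48 hours. Eight half-log concentrations topping at 100 uM are used, with 0.5% DMSO as vehicle and baseline.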

Read-out in assay [2]: Nuclear factor erythroid 2-related factor 2 (Homo sapiens) (UniProt Q16236)
Put plainly: LTEA_HepaRG_NFE2L2: Life Technologies and Expression Analysis (LTEA) Assay for Nuclear factor erythroid 2-related factor 2 (NFE2L2) Transcription Factor using HepaRG (AID 2283527).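 On outcome: TaqMan qRT-PCR transcript level normalised to ACTB GAPDH and POLR2A housekeeping genes.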 The procedure, abridged:
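HepaRG, 48 h dosing, 8-pt half-log series from 100 uM in 0.5% DMSO, duplicates. Read-out: NFE2L2 mRNA by qRT-PCR (ACTB/GAPDH/POLR2A normalization). Bidirectional curve fit vs DMSO baseline.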

Read-out in assay [3]: succinate dehydrogenase complex iron sulfur subunit B (SDHB), SDHB (gene 6390)
Kind of assay: LTEA_HepaRG_SDHB: Life Technologies and Expression Analysis (LTEA) Assay for succinate dehydrogenase complex iron sulfur subunit B (SDHB) using HepaRG (AID 2283528). The procedure, abridged: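 Readout is SDHB transcript level by qRT-PCR, normalised to three housekeeping genes and fitted bidirectionally against 0.5% DMSO vehicle. Human HepaRG cells were treated for 48 h at up to 100 uM.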

Read-out in assay [4]: solute carrier (SLCO1B1), SLCO1B1 (gene 10599)
Kind of assay: LTEA_HepaRG_SLCO1B1: Life Technologies and Expression Analysis (LTEA) Assay for solute carrier (SLCO1B1) using HepaRG (AID 2283530). The method in brief: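 HepaRG, serum-free induction medium, 48 h dosing, 8-pt half-log from 100 uM, 0.5% DMSO vehicle, duplicates. Readout: SLCO1B1 mRNA, qRT-PCR, ACTB/GAPDH/POLR2A normalization; up or down fit vs DMSO.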

Read-out in assay [5]: sulfotransferase 2A1 (SULT2A1), SULT2A1 (gene 6822)
Put plainly: LTEA_HepaRG_SULT2A1: Life Technologies and Expression Analysis (LTEA) Assay for sulfotransferase 2A1 (SULT2A1) using HepaRG (AID 2283531). The procedure, abridged: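 Transcript levels of SULT2A1, quantified by qRT-PCR and normalized to three housekeeping genes, serve as the readout. Human HepaRG cultures receive test chemicals for 48 h at up to 100 uM in half-log steps, with 0.5% DMSO vehicle.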

Read-out in assay [6]: Transforming Growth Factor (TGFA), TGFA (gene 7039)
Put plainly: LTEA_HepaRG_TGFA: Life Technologies and Expression Analysis (LTEA) Assay for Transforming Growth Factor (TGFA) using HepaRG (AID 2283532). The procedure, abridged: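 qRT-PCR read-out of TGFA transcript, normalized to three housekeeping genes, fitted bidirectionally against 0.5% DMSO baseline. Human HepaRG cultures received chemicals for 48 h at eight half-log concentrations, top 100 uM.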

Read-out in assay [7]: Transforming Growth Factor (TGFB1), TGFB1 (gene 7040)
Put plainly: LTEA_HepaRG_TGFB1: Life Technologies and Expression Analysis (LTEA) Assay for Transforming Growth Factor (TGFB1) Transporter using HepaRG (AID 2283533). The method in brief:
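HepaRG, 48 h post-plating, switched to serum-free induction medium; chemicals 100 uM top, half-log, 8 pts, 0.5% DMSO, dup; 48 h exposure; RNA → Fluidigm TaqMan qRT-PCR; norm ACTB/GAPDH/POLR2A; bidirectional fit vs DMSO.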

Read-out in assay [8]: TIMP1, TIMP1 (gene 7076)
Put plainly: LTEA_HepaRG_TIMP1: Life Technologies and Expression Analysis (LTEA) Assay for TIMP1 using HepaRG (AID 2283534).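 On outcome: TaqMan qRT-PCR signal normalized to ACTB GAPDH and POLR2A housekeeping genes.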 The procedure, abridged:
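Readout is TIMP1 mRNA level measured by qRT-PCR and normalized to three housekeeping genes. Human HepaRG cells were treated for 48 h in duplicate at eight concentrations up to 100 uM (0.5% DMSO); gain or loss fitted against DMSO.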

Read-out in assay [9]: Tumor necrosis factor receptor 1 (TNFRSF1A), TNFRSF1A (gene 7132)
Kind of assay: LTEA_HepaRG_TNFRSF1A: Life Technologies and Expression Analysis (LTEA) Assay for Tumor necrosis factor receptor 1 (TNFRSF1A) using HepaRG (AID 2283535). The procedure, abridged: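 Read-out is TNFRSF1A transcript level by TaqMan qRT-PCR, normalized to three housekeeping genes, scored as gain or loss of signal versus 0.5% DMSO. Human HepaRG cells received test chemicals for 48 h at up to 100 uM (half-log series).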

Read-out in assay [10]: Signal transducer and activator of transcription 3 (Homo sapiens) (UniProt P40763)
Kind of assay: LTEA_HepaRG_STAT3: Life Technologies and Expression Analysis (LTEA) Assay for Signal transducer and activator of transcription (STAT3) using HepaRG (AID 2283529). The procedure, abridged: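 HepaRG, 48 h exposure, 8-pt half-log series (top 100 uM), 0.5% DMSO vehicle, duplicates. Readout: STAT3 transcript by Fluidigm qRT-PCR, housekeeping-normalized; bidirectional fit vs DMSO baseline.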

Structures are written as SMILES. The source made the active and inactive calls. How the source made its calls: active means hit-call score of the fitted dose curve at least 0.9, where 1 is the maximum; inactive means score below 0.9.

Chain of Nuclear factor erythroid 2-related factor 2 (Homo sapiens) (Q16236 whole entry, looked up): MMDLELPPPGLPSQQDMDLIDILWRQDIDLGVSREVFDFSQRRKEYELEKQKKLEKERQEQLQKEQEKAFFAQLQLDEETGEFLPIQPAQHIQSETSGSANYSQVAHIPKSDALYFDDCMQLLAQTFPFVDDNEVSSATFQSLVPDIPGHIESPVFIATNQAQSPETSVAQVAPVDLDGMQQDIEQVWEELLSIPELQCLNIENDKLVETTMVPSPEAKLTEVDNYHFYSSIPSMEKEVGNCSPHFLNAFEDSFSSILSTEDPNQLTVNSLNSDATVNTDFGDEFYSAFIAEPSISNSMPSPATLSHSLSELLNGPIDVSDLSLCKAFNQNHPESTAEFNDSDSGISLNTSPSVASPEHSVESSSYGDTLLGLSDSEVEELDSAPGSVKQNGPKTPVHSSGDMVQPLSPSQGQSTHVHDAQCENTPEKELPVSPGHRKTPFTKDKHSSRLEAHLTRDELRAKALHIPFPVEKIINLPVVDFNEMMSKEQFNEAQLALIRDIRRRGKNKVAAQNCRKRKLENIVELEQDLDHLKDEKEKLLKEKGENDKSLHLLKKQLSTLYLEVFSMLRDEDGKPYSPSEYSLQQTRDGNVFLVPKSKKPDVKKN
Chain of Signal transducer and activator of transcription 3 (Homo sapiens) (P40763 whole entry, looked up): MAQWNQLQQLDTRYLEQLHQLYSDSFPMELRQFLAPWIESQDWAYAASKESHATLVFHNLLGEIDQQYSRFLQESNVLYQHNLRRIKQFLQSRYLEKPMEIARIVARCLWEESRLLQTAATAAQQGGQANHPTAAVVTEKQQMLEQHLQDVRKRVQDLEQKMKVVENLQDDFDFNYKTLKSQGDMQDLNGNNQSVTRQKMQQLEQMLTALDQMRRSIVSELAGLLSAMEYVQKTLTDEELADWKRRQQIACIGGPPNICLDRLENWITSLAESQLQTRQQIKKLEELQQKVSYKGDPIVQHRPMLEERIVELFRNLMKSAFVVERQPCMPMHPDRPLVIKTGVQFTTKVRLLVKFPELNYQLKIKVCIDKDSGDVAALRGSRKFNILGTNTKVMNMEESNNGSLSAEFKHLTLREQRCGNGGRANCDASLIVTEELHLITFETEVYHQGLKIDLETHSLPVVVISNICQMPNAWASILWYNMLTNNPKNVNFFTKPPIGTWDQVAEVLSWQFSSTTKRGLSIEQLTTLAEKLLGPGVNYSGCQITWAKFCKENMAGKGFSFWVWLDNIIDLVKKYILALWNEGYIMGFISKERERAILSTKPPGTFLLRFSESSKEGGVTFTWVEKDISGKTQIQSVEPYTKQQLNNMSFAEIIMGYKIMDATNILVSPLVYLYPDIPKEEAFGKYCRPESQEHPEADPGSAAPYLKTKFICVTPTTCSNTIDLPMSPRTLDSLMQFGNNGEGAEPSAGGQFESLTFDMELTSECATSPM

As to `CCC(C)c1cc([N+](=O)[O-])cc([N+](=O)[O-])c1O` (configuration not stated), the AC50 in assay [1] was 3.47 µM (active); in assay [3] it was 656 nM (active); in assay [4], 2.32 µM (active); in [5], 3.13 µM (active); in assay [6], 4.14 µM (active); in [8], 2.51 µM (active). In addition, the AC50 in [9] is 4.74 µM (active). Further, the result in assay [2] and in [7] was inactive.
As to `COS(=O)(=O)OC`, the call in assay [1], in assay [2], in [3], in assay [10], in assay [5] and in assay [6] was inactive. The call in [7], in [8] and in assay [9] was inactive.
As for `Clc1ccc(C(c2ccccc2Cl)C(Cl)(Cl)Cl)cc1` (configuration not stated), the outcome in assay [1], in assay [2], in assay [3], in [10], in [4] and in assay [5] was inactive. Also, the result in assay [6], in [7], in assay [8] and in [9] was inactive.
Consider `COc1ccc(O)c(C(C)(C)C)c1`, for which the call in [1], in assay [2], in assay [3], in assay [4], in assay [5] and in assay [6] was inactive. In addition, the result in assay [7] and in [8] was inactive.
With `Nc1ccc(-c2ccc(N)cc2)cc1`, the call in assay [1], in [2], in [3], in assay [4], in assay [5] and in assay [6] was inactive. Also, the call in [7], in [8] and in [9] was inactive.
Regarding `c1cc2ccc3cccc4ccc(c1)c2c34`, the call in [1], in assay [2], in assay [3], in [10], in assay [4] and in assay [5] was inactive. The compound was called inactive in [6], in assay [7], in assay [8] and in assay [9].
As for `NS(=O)(=O)C(F)(F)C(F)(F)C(F)(F)C(F)(F)C(F)(F)C(F)(F)C(F)(F)C(F)(F)F`, the AC50 is 12.8 µM (active) in [1]; 2.76 µM (active) in assay [2]; 4970 nM (active) in [3]; 9.33 µM (active) in assay [4]; 13.1 µM (active) in [5]; 12 µM (active) in assay [6]. Moreover, the AC50 was 39.4 µM (active) in [7], 12.4 µM (active) in [8] and 29.4 µM (active) in assay [9].
Take `C[C@]12CCC(=O)C=C1CC[C@@H]1[C@@H]2CC[C@@]2(C)[C@H]1CC[C@]2(C)O`: the result in assay [1], in assay [2], in assay [3], in assay [10], in [4] and in [5] was inactive. The compound was classed as inactive in [6] and in assay [8]. Also, the AC50 in [7] and in assay [9] was 45.8 µM (active) each time.
On to `CCCCCCCCCC[N+](C)(C)CCCCCCCCCC`, for which the compound was classed as inactive in [1], in [3], in assay [4], in assay [6] and in [7]. For the same compound, the AC50 in assay [2] is 75 µM (active); in assay [5] it was 80.9 µM (active); in assay [8], 10.3 µM (active); in assay [9], 79.3 µM (active).
Regarding `Clc1ccc(C(Cl)(Cl)Cl)cc1`, the outcome in assay [1], in assay [2], in [3], in assay [10], in assay [4] and in assay [5] was inactive. Further, the compound was called inactive in assay [6], in assay [7], in [8] and in [9].
Regarding `Cc1cccc(C)c1N`, the compound was classed as inactive in assay [1], in assay [2], in assay [3], in assay [4], in [5] and in assay [6]. In addition, the outcome in [7], in assay [8] and in assay [9] was inactive.
Take `Cc1ccccc1O`: the compound was classed as inactive in [1], in assay [2], in assay [3], in [10], in assay [4] and in assay [5]. For the same compound, the result in assay [6], in assay [7], in assay [8] and in assay [9] was inactive.
Turning to `CO/C=C(/C(=O)OC)c1ccccc1COc1cccc(C(F)(F)F)n1`, the result in assay [1], in assay [3] and in assay [7] was inactive. In addition, the AC50 is 21.6 µM (active) in assay [2]; 3.4 µM (active) in [10]; 8.29 µM (active) in assay [4]; 21.5 µM (active) in [5]; 10.6 µM (active) in [6]; 26.8 µM (active) in assay [8]. The AC50 in assay [9] was 4.97 µM (active).
As to `Cc1cc(O)ccc1Cl`, the result in assay [1], in [2], in assay [3], in assay [10], in assay [4] and in [5] was inactive. Further, the compound was called inactive in assay [6], in [7], in assay [8] and in [9].
`Clc1ccc(Cl)cc1`: the outcome in assay [1], in assay [2], in assay [3], in assay [10], in assay [4] and in [5] was inactive. For the same compound, the compound was called inactive in [6], in [7], in assay [8] and in assay [9].
With `CC1=C2C[C@H]3[C@@H](CC=C4C[C@@H](O)CC[C@@]43C)[C@@H]2CC[C@]12O[C@@H]1C[C@H](C)CN[C@H]1[C@H]2C`, the result in assay [1], in assay [2], in assay [3], in [10], in [4] and in assay [5] was inactive. The result in assay [6], in [7], in assay [8] and in assay [9] was inactive.

Usually AC50 stands for the midpoint of the concentration-response curve, whichever way the signal moves.
